Only some compounds are listed: those with a hit (about 0.75% of all), similar ones and a draw of the others.
Yp Topo-I inh: Yersinia pestis topoisomerase I inhibitors, primary screen, biochemical, cleavage product accumulation, plate reader, single point. DNA topoisomerase I (Yersinia pestis CO92). Y. pestis Topo-I cleavage product accumulation. activity, % at 10 µM. 0.064% of 360,000 active; in the data active = activity above about 50%, passing the limit was not always enough
Mtb hypoxia inh: PubChem AID 1159583; 0.1% of 300,000 active; fluorescence inhibition, % (concentration not given with the values); M. tuberculosis hypoxia-regulated fluorescent reporter, fluorescence; in the data active = fluorescence inhibition mostly above about 23%, no sharp cut-off; inactive = mostly below about 17%
TcdB GH inh: TcdB glycohydrolase inhibitors, primary screen, biochemical, single point, plate reader; AID 652162, 2013; 0.24% of 350,000 active; Toxin B (Clostridioides difficile), P18177; inhibition, % at 9.99 µM; TcdB glycohydrolase enzymatic assay; in the data active = inhibition above about 10%
RN4220 kill: growth inhibition of S. aureus RN4220, primary screen, OD600; 16 h; inhibition, % (test concentration not listed); 0.33% of 330,000 active; AID 1259311, 2017; in the data active = inhibition above about 85%
Sa ugtP lethal: growth inhibition of ugtP-null S. aureus, primary screen, RN4220 ugtP deletion, OD600. growth inhibition, % (concentration not given with the values). AID 1259309, 2017. 16 h. 0.54% of 330,000 active; in the data active = growth inhibition above about 68%
Mtb BioA inh: M. tuberculosis BioA enzyme inhibitors, primary screen, biochemical, plate reader, single point, HTS; AID 602481, 2012; inhibition, % at 9.99 µM; 7,8-diaminopelargonic acid synthase BioA (Mycobacterium tuberculosis); purified M. tuberculosis BioA enzyme; 0.096% of 360,000 active; in the data active = inhibition above about 40%
Large screens that a line does not name were inactive.

O=[N+]([O-])c1cccnc1N1CCC(c2cc(-c3ccc(Cl)cc3Cl)n[nH]2)CC1	none (no result: Mtb hypoxia inh, TcdB GH inh)
COc1ccc(-c2cc(N)n(S(=O)(=O)c3c(F)c(F)c(F)c(F)c3F)n2)cc1OC	RN4220 kill 98.1, Sa ugtP lethal 95.1
c1cc2cc(-c3c(-c4ccc5c(c4)OCO5)noc3-c3ccsc3)ccc2[nH]1	none (no result: Mtb hypoxia inh, RN4220 kill, Sa ugtP lethal)
Cn1cnnc1SCC(=O)NC1CCCCC1	TcdB GH inh 15
Cc1ccc(C(=O)Nc2scc(-c3ccccc3)c2C(=O)O)cc1	TcdB GH inh 12.0
CNC(=O)c1c2c(nc3ccc(Br)cc13)CCCC2	Sa ugtP lethal 83
CC(=O)NC(=S)Nc1sc2c(c1C#N)CCCCC2	none (no result: Mtb BioA inh)
COc1cc(C=NN2C(=O)C3C4C=CC(CC4)C3C2=O)ccc1O (centres undefined)	none (no result: Yp Topo-I inh, TcdB GH inh, Mtb BioA inh)
CCCCCCCCCCCCCCCC[n+]1cccc(C(=O)N(CC)CC)c1	RN4220 kill 100.0, Sa ugtP lethal 99.9
O=C(C=Cc1ccc2c(c1)OCO2)NC1(C(=O)Nc2ccc3c(c2)OCO3)CCCCC1	none (no result: Yp Topo-I inh, TcdB GH inh, Mtb BioA inh)
O=C(Nc1ccccc1)C(Cl)C(=O)c1ccccc1 (centres undefined)	Sa ugtP lethal 92
COc1cc(C=NNS(=O)(=O)c2ccc3ccccc3c2)ccc1OCc1ccc(C(=O)O)cc1	none (no result: Yp Topo-I inh, TcdB GH inh, Mtb BioA inh)
O=[N+]([O-])c1cccnc1N1CCC(c2cc(-c3cccc(C(F)(F)F)c3)n[nH]2)CC1	Sa ugtP lethal 90.2 (no result: TcdB GH inh)
CCn1nc([N+](=O)[O-])c(C(C#N)c2nc3cc(C(F)(F)F)ccc3s2)c(Cl)c1=O (centres undefined)	RN4220 kill 99, Sa ugtP lethal 92 (no result: TcdB GH inh)
O=C(NCc1ccccc1)C1=CC(C2CCCCC2)CC(OCCCCO)O1 (centres undefined)	none (no result: Yp Topo-I inh, TcdB GH inh, Mtb BioA inh)
N#Cc1ccc(OCC(=O)N2CCN(S(=O)(=O)c3ccc(Cl)s3)CC2)cc1	Mtb hypoxia inh 27
Cc1cccc(N2CCc3c2nc2ccc(Br)cc2c3N)c1	RN4220 kill 99, Sa ugtP lethal 100
CN1c2ccc(-c3cccc(F)c3)cc2[C@@H]2[C@@H](CCN2C(=O)C2CC2)[C@H]1CO	none (no result: Yp Topo-I inh, Mtb hypoxia inh, RN4220 kill, Sa ugtP lethal)
CC(=O)Nc1sc(NN=Cc2ccco2)nc1-c1cccs1	none (no result: Yp Topo-I inh, TcdB GH inh, Mtb BioA inh)
[O-]/C(=C(\C(=S)Nc1ccc(SC(F)F)cc1)[n+]1cccc(CO)c1)c1ccc(Cl)s1	Yp Topo-I inh 61 (no result: Mtb BioA inh)
COc1cc(/C=C/c2cc[n+](C)cc2)ccc1OCC(=O)Nc1ccc(Cl)c(Cl)c1	Sa ugtP lethal 100
Oc1cccc(-c2nc3c4c(ncn3n2)-c2ccccc2CC42CCCC2)c1	Sa ugtP lethal 89
CCCNC(=O)c1nnsc1S(=O)(=O)c1ccc(Cl)cc1	none (no result: Mtb BioA inh)
CCCCCCCCCCCCCCCC[n+]1ccccc1	RN4220 kill 100.1, Sa ugtP lethal 99.9
CCN1C(=O)C(CC(=O)Nc2cccc(C(C)=O)c2)SC1=Nc1ccccn1 (centres undefined)	none (no result: Yp Topo-I inh, TcdB GH inh, Mtb BioA inh)
NC(=O)c1oc2ccccc2c1NC(=O)c1nc2ccccc2s1	none (no result: Mtb hypoxia inh, TcdB GH inh)
O=C(Nc1scc(-c2ccccc2)c1C(=O)O)c1ccccc1Cl	none
CCCCCCC[n+]1ccc(-c2cc[n+](CCCCCCC)cc2)cc1	Mtb hypoxia inh 81.3
CC=CC=CC(=O)Nc1cccc(C2=NOC3(C2)CC(C(N)=O)N(C(=O)c2cc([N+](=O)[O-])cc([N+](=O)[O-])c2)C3)c1 (centres undefined)	Mtb hypoxia inh 57.4 (no result: Yp Topo-I inh, TcdB GH inh, Mtb BioA inh)
CC(=O)Nc1ccc(O)cc1	TcdB GH inh 25 (no result: Mtb hypoxia inh)
CN(C)S(=O)(=O)c1ccc(N2CCCC2)c(C(=O)NNC(=O)c2ccccc2)c1	RN4220 kill 95
O=C(CC1CC=CCC(NC(=O)OCC2c3ccccc3-c3ccccc32)C(=O)OCC(Cc2ccccc2)NC1=O)NCCO (centres undefined)	none (no result: Yp Topo-I inh, TcdB GH inh, Mtb BioA inh)
COc1ccc(C=Nn2c(-c3ccccc3)n[nH]c2=S)cc1	none (no result: Yp Topo-I inh, TcdB GH inh, Mtb BioA inh)
CNC(=O)c1nnsc1S(=O)c1ccc(Cl)cc1 (centres undefined)	RN4220 kill 99, Sa ugtP lethal 100 (no result: Mtb BioA inh)
CC(=O)ON=Cc1c(N2CCOCC2)n(C)c2ccccc12	none (not shown: Yp Topo-I inh, Mtb hypoxia inh, TcdB GH inh, Mtb BioA inh)
CCOC(=O)CSc1nc2sc(C)c(C)c2c(=O)n1C	none (no result: TcdB GH inh)
c1ccc(-c2nnnn2-c2ccccc2)cc1	none
COc1cc(C(=O)Nc2scc(-c3ccc(C)cc3)c2C(=O)O)cc(OC)c1OC	none
CC1(C)Cc2nc(Cl)c(C#N)cc2CO1	TcdB GH inh 10
N#Cc1c(NC(=S)NC(=O)Cc2cccs2)sc2c1CCCCC2	Sa ugtP lethal 87.0 (no result: TcdB GH inh)
COc1ccc(OCC(=O)N2CCN(S(=O)(=O)c3ccc(Cl)s3)CC2)cc1	none
CC1(C)Cc2c(sc3ncn4c(=S)[nH]nc4c23)CO1	TcdB GH inh 22.0 (no result: Mtb BioA inh)
CCCCCCCCCCCCCCCC[n+]1ccc(/C=N/O)cc1	none (no result: Mtb hypoxia inh, RN4220 kill, Sa ugtP lethal, Mtb BioA inh)
CC(=O)O[C@H]1CC[C@]2(C)C3CC[C@@]4(C)C(C[C@@H](O)[C@@H]4O)C3[C@@H](OC(C)=O)C[C@H]2C1 (some centres undefined)	none (no result: Mtb hypoxia inh, RN4220 kill, Sa ugtP lethal)
Cc1ccsc1/C=C1/SC(N2CCOCC2)=NC1=O	Mtb hypoxia inh 48.3 (no result: Yp Topo-I inh, TcdB GH inh, Mtb BioA inh)
CC(=O)OC1C[C@@]2(C)C(CC(O)C3[C@@]4(C)CCC(O)C(C)C4CC[C@@]32C)C1=C(CCC=C(C)C)C(=O)O (some centres undefined)	RN4220 kill 99.7, Sa ugtP lethal 99.9 (not shown: Yp Topo-I inh, Mtb hypoxia inh, TcdB GH inh, Mtb BioA inh)
O=C(Nc1cc(Cl)ccc1-n1cncn1)c1ccco1	none
Cc1cc(NN=Cc2c[nH]c3ccccc23)c2ccccc2n1	none (no result: Yp Topo-I inh, TcdB GH inh, Mtb BioA inh)

From PubChem BioAssay
